# Only a selection was taken, and hits are over-represented in it overall.
# CBX7 inh: CBX7 inhibition, primary AlphaScreen | O95931 | AlphaScreen His6-CBX7 / biotin-H3K27me3 peptide binding; hits give low values | normalised signal (fraction of DMSO) (no concentration beside the values) | 1.1% of 66,000 active | AID 1224903; in the data active = normalised signal below about 0.5
# Target sequence (O95931 whole entry, looked up): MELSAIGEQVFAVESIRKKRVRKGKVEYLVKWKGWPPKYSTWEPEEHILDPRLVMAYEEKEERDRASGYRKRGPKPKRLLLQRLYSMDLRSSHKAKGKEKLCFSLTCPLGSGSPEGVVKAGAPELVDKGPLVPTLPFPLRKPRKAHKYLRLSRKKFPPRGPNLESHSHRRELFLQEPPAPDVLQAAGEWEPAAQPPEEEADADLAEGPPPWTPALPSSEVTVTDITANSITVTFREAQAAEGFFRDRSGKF
# Hits are given with their value; n = inactive.
SMILES,CBX7 inh
COCCCNC(=O)C1CCN(Cc2nc(-c3cccc(Br)c3)oc2C)CC1,n
CCc1nnc(NC(=O)c2ccc(S(=O)(=O)N3CCCC3)cc2)o1,0.454
O=C1CC(c2ccc(F)cc2)Sc2ccccc2N1 (stereo not given),n
Cc1ccccc1NCc1nc2ccccc2n1Cc1ccccc1,0.415
CCCN(CCC)S(=O)(=O)c1ccc(C(=O)Nc2nnc(C3CC3)o2)cc1,n
Cc1ccc(NCc2nc3ccccc3n2Cc2ccccc2)cc1,n
Cc1ccc(C)c(-c2[nH]c(-c3cccc(O)c3)nc2-c2ccccc2)c1,n
Cc1ccc(F)cc1NC(=O)Cn1cnc2sc(C)c(C)c2c1=O,n
COC(=O)c1c[nH]n2c(NC3CCCCC3)c(-c3ccc(OC)cc3)nc12,0.32
CC(=O)N1CCc2cc(S(=O)(=O)NC3CCCC3)ccc21,n
COc1ccc(OC)c(C2=NOC(C(=O)N3CCC(C)CC3)C2)c1 (stereo not given),n
O=C(c1ccc2nc(-c3ccco3)c(-c3ccco3)nc2c1)N1CCc2ccccc2C1,0.015
COc1ccc(CCNc2nc(C)nc3sc(C)c(C)c23)cc1OC,n
CCOC(=O)c1c(NC(=O)c2ccccc2C(=O)O)sc(C)c1C,n
COc1ccc(-c2nc(-c3cccc(F)c3)[nH]c2-c2ccc(OC)cc2)cc1,n
Cc1cccc(CN2C(=O)CSc3ccc(C(=O)NCCc4ccccc4)cc32)c1,n
Cc1ccc(-c2nnc(Nc3ccc(C(N)=O)cc3)c3ccccc23)cc1S(=O)(=O)NC(C)(C)C,n
CCCCN(C)S(=O)(=O)c1ccc(C(=O)Nc2c(C(=O)OCC)oc3ccccc23)cc1,n
COc1ccc(N2CCN(C(c3cccs3)C(C)NS(=O)(=O)c3ccc(C)cc3)CC2)cc1 (stereo not given),n
Cc1sc2ncn(CC(=O)NCCCC(=O)N3CCOCC3)c(=O)c2c1C,n
Cc1ccc(Nc2c(-c3c[nH]c4ccccc34)nc3ccc(Br)cn23)cc1,0.49
COc1cccc(-c2nnc(NC(=O)c3ccc(S(=O)(=O)N4CCOCC4)cc3)o2)c1,n
CC(NC(=O)c1noc2c1CCc1ccccc1-2)c1ccccc1 (stereo not given),n
COc1ccc(Nc2c(-c3ccc(C)cc3)nc3sccn23)cc1OC,n
Fc1cccc(Nc2nc3nonc3nc2Nc2cccc(F)c2)c1,n
SMILES,CBX7 inh
CCN(CC)CCCNC(=O)Cc1cn(C)c2ccccc12,n
COc1ccc(-c2noc(CCC(=O)NCCN(C)C)n2)cc1,n
CCOc1ccc(CNC(=O)CCCc2cn(C)c3ccccc23)cc1OC,n
CCOC(=O)c1cnc2ccc(OC)cc2c1Nc1ccc(C)c(C)c1,n
Cc1cc(C)cc(NC(=O)CSc2nccn2-c2ccccc2)c1,n
COc1ccc(OC)c(CNC(=O)CCCc2cn(C)c3ccccc23)c1,0.46
CCc1ccc(CNC(=O)CCc2cn(Cc3ccccc3)c3ccccc23)cc1,n
O=C(Nc1ccc(Oc2ccccc2)cc1)c1cccc(S(=O)(=O)N2CCOCC2)c1,n
COc1ccccc1-c1cc2nc(C)c(CCC(=O)NCCCN3CCCC3=O)c(C)n2n1,n
Cc1cccc(-n2c(-c3ccccc3F)nc3c(cnn3-c3ccccc3)c2=O)c1,0.49
COc1ccc(CN2C(=O)c3cccnc3C2O)cc1 (stereo not given),0.0103
Cc1c(NC(=O)c2ccccc2F)cccc1-c1nc2ccccc2s1,n
O=C1c2ccc([N+](=O)[O-])cc2C(=O)N1c1ccc2nc(-c3ccccc3)[nH]c2c1,n
O=C(Nc1ccc2[nH]c(=O)[nH]c2c1)C1COc2ccccc2O1 (stereo not given),n
CCOc1ccc(-c2csc(NC(=O)c3cccnc3)n2)cc1,n
COc1ccc(NC(=O)c2c[nH]n3c(=O)cc(C4CCN(C(=O)OC(C)(C)C)CC4)nc23)cc1Cl,n
CCN(CCCNC(=O)Cc1cn(C)c2ccccc12)c1ccccc1,0.498
Cn1cnc2cc(NC(=O)c3ccccc3)ccc21,n
Cc1ccc(C)c(CN2C(=O)c3ccccc3S(=O)c3ccc(C(=O)N4CCCC4)cc32)c1 (stereo not given),n
Cc1cc(C)cc(NC(=O)CSc2nccn2-c2ccc(Cl)cc2)c1,0.424
CCC1CN(C(=O)CCC(=O)NCc2ccc(F)cc2)c2cc(Cl)ccc2O1 (stereo not given),n
CCOC(=O)c1cccc(NC(=O)c2cccc3c2C(=O)N(Cc2cccnc2)C3)c1,n
CCCCn1cnc2cc(NCc3cccc(Br)c3)ccc21,0.25
Cc1ccc(C)c(OCCCCCCc2c(C)n[nH]c2C)c1,n
CCCn1c(=O)c(C(=O)NCc2cccnc2)c(O)c2ccccc21,n
SMILES,CBX7 inh
COc1ccc(N2CCN(CCNC(=O)CN3C(=O)COc4ccccc43)CC2)cc1,n
Cc1cccc(NC(=O)c2cnc3ccccn3c2=O)c1C,n
Cc1csc(NC(=O)Cn2nc(Cc3ccncc3)c3ccccc3c2=O)n1,n
COC(=O)c1c[nH]n2c(NC3CCCCC3)c(-c3ccc(OCCC(C)C)c(OC)c3)nc12,0.37
CCc1ccc(NC(=O)CSc2nccn2-c2cccc(OC)c2)cc1,n
COc1cccc(Nc2nc(-c3ccc(Cl)c(Cl)c3)cs2)c1,0.44
Cc1c(Cl)cccc1NC(=O)c1cnc2sccn2c1=O,n
O=C1c2ccccc2C(Nc2ccccc2C(F)(F)F)N1Cc1ccccc1Cl (stereo not given),n
COc1ccc(Cc2noc(-c3cc(-c4ccncc4)nc4ccccc34)n2)cc1OC,n
O=C(NCCCN1CCN(c2ccccc2F)CC1)c1ccc2nc(N3CCOCC3)sc2c1,n
Cc1ccc(NC(=O)CSc2nnc(Cc3cc(=O)[nH]c(=O)[nH]3)n2-c2ccc(F)cc2)cc1,n
COc1cc(OC)cc(-c2cc3nc(C)c(CCC(=O)NCc4ccc(C)cc4)c(C)n3n2)c1,n
O=C(CSc1nccn1-c1ccc(F)cc1)Nc1cccc(Cl)c1,n
CC(C)c1ccc(-c2csc(NC(=O)CN3C(=O)CCC3=O)n2)cc1,n
Cc1ccc(-c2nnc(NCc3ccccc3)c3ccccc23)cc1S(=O)(=O)NC(C)(C)CO,n
COc1ccc(Nc2cc(C(=O)N3CCCC3)c3ccccc3n2)cc1,n
CC1CCCCC1NC(=O)Cn1nc(Cc2cccnc2)c2ccccc2c1=O (stereo not given),n
Cc1ccc(OCc2nc(C#N)c(N3CCN(Cc4ccccc4)CC3)o2)cc1,0.459
OC(CN1CCCCC1)Cn1c2ccccc2c2ccccc21 (stereo not given),n
Cc1cc(C)cc(CC(CC(=O)Nc2ccc(F)cc2)C(=O)O)c1 (stereo not given),n
CCN(CC)S(=O)(=O)c1ccc2c(c1)N(CC(=O)NCc1ccc(F)cc1)C(=O)CO2,n
